Measured values from PubChem BioAssay AID720540 (National Center for Advancing Translational Sciences (NCATS), 2013).
Hit rate of the full screen: of about 1,300 compounds, about 460 (35%) were called active. About 39% were inconclusive and are not listed. Calls follow the shape of the dose curve; as a rule, active = well fitted inhibition curve with a large enough effect; inconclusive = small, poorly fitted or top-dose-only effect; inactive = flat fitted curve, though single readings scatter. Some of the results follow.

molecular target: Protein phosphatase EYA2 (Homo sapiens) (UniProt O00167); assay: qHTS for Inhibitors of the Phosphatase Activity of Eya2: Confirmatory Assay for Cherry-picked Compounds; conditions: purified EYA2 phosphatase activity, qHTS confirmation; series mostly up to 46.1 µM; activity change, negative = inhibition: at the top concentration; also: nearly all actives have a fitted effect of over 65% in size;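 as to activity change, negative = inhibition: 0% = DMSO wells and -100% = EGTA control giving full inhibition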
Sequence (O00167 whole entry, looked up): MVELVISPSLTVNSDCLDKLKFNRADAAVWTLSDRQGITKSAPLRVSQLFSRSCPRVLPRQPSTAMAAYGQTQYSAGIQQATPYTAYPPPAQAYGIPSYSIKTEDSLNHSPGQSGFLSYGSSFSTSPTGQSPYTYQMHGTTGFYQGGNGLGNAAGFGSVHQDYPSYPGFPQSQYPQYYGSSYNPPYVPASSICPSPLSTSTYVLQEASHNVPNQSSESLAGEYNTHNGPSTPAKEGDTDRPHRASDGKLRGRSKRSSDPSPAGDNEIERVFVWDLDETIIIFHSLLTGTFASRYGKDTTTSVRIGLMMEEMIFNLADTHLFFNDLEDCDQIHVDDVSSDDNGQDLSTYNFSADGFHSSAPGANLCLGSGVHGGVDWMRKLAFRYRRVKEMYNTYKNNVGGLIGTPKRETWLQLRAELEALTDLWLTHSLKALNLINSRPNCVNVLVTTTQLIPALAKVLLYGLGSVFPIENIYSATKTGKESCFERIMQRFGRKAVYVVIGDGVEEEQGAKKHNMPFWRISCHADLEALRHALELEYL
Method in brief: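 Eya2 (0.2 uM working solution) preincubated 10 min at room temperature with compound in pH 7.5 HEPES buffer with MgCl2, BSA, DTT. OMFP added (50 uM working solution), 10 min more; fluorescence 485/525 nm, normalized to EGTA and DMSO.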
Potency is read from the fitted curve at half-maximal effect.

Potency, active:
COc1ccc(N2CCN(Cc3ccc(Br)s3)CC2)cc1 10.7 µM
CCc1ccc(N=C2NC(=O)/C(=C/c3cc(OC)c(O)c(OC)c3)S2)cc1 19 µM
COc1ccc(C(=O)Nc2ccc3c(c2)CCCN3C(=O)c2cccs2)c(OC)c1 8.49 µM
Cc1ccc(C(=O)Oc2ccc(N3C(=O)CCC3=O)c(C)c2)cc1 2.69 µM
CC(=O)Nc1ccc(S(=O)(=O)Nc2cccc3cccnc23)cc1 4.78 µM
CCc1cc2c(=O)[nH]c(-c3ccccn3)nc2s1 1.69 µM
CC(=O)NC(c1ccc(Cl)cc1)c1ccc2cccnc2c1O (stereo not given) 2.13 µM
O=C(Cc1ccc(F)cc1)Oc1ccc(C(=S)N2CCCC2)cc1 15.1 µM
O=C(Oc1ccc(C(=S)N2CCOCC2)cc1)c1ccccc1[N+](=O)[O-] 13.5 µM
CNc1cccc2c1C(=O)c1ccccc1C2=O 1.69 µM
CCN1C(=O)c2cccc3c(S(=O)(=O)N(C(C)=O)c4ccc(OC(C)=O)cc4)ccc1c23 15.1 µM
Cc1ccccc1Nc1c(-c2ccccn2)nc2ccccn12 2.39 µM
CN(C)c1ccc(/C=C2\CCc3cc(N)ccc32)cc1 8.49 µM
O=C(c1cccs1)N1CCC(c2nc3c(nnn3Cc3cccc(Cl)c3)c(=O)[nH]2)CC1 10.7 µM
O=C(Nc1ccc(F)cc1)c1ccc2[nH]c(=O)c(=O)[nH]c2c1 4.78 µM
O=C1C(NS(=O)(=O)c2cccs2)=C(N2CCN(Cc3ccccc3)CC2)C(=O)c2ccccc21 13.5 µM
O=C(c1cccc(S(=O)(=O)Nc2ccccc2Cl)c1)N1CCN(c2ccccc2O)CC1 19 µM
COc1cc2c(cc1OC)-c1cc(Nc3ccc(F)cc3)nc(=O)n1CC2 2.39 µM
CCc1c(C)nc(Nc2nc(C)c3ccc(OC)cc3n2)[nH]c1=O 3.79 µM
O=C(CSc1nc(-c2ccccc2)nc2c1Cc1ccccc1O2)Nc1ccc(C(=O)O)cc1 7.57 µM
O=c1c(O)cccc2cc(O)c(O)c(O)c12 8.49 µM
CN1/C(=C\C(=S)NC(=O)c2ccccc2Cl)C(C)(C)c2ccccc21 16.9 µM
O=C(Oc1ccc(C(=S)N2CCOCC2)cc1)c1ccc(F)cc1 7.57 µM
N#CC1=C(N)n2c(s/c(=C\c3cccs3)c2=O)=C(C#N)C1c1cccs1 (stereo not given) 19 µM
N#Cc1c(N)n(-c2ccc(C(=O)O)cc2)c2nc3ccccc3nc12 16.9 µM
CS(=O)(=O)c1ccc(C(=O)Nc2nc(-c3ccco3)c(-c3ccco3)s2)cc1 12 µM
CC(=O)Oc1ccc(C(=O)OCC(=O)c2c(N)n(C)c(=O)n(C)c2=O)cc1OC(C)=O 4.78 µM
Cc1cc2oc(C(=O)N(Cc3ccc(N(C)C)cc3)CC3CCCO3)c(C)c2cc1C (stereo not given) 8.49 µM
C[N+](C)(CCCCCI)c1ccc(/C=C/c2nc3ccccc3s2)cc1 13.5 µM
O=C(O)C(Cc1ccccc1)N1C(=O)/C(=C/C=C/c2ccco2)SC1=S (stereo not given) 6.75 µM
CCN(C)c1ccc(/C=C/c2ccnc3ccccc23)cc1 21.3 µM
O=C(c1ccc2c(=O)n3c(nc2c1)CCCCC3)N1CCN(c2cccc(Cl)c2)CC1 16.9 µM
COc1cc(NC(=O)c2cccs2)c(OC)cc1NC(=O)CCC(=O)Nc1ccc2ncccc2c1 1.69 µM
O=C(CCS(=O)(=O)c1ccc(F)cc1)Nc1nc(-c2ccccn2)cs1 13.5 µM
O=C(Oc1ccc(C(=S)N2CCCCC2)cc1)c1ccccc1F 13.5 µM
COc1ccc(/C=N/N2CCN(Cc3ccc(C)cc3)CC2)cc1Br 15.1 µM
CNc1ccc(C=C2C=Cc3ccccc32)cc1 15.1 µM
O=C(O)c1ccccc1-c1ccccc1C(=O)Nc1ccc2oc(=O)c3ccccc3c2c1 8.49 µM
CN(C1=C(N2CCCCC2)C(=O)c2ccccc2C1=O)c1ccccc1 1.2 µM
Cc1sc(NC(=O)C2=COCCO2)c(C(N)=O)c1C 7.57 µM
CCN(CC)c1ccc(/C=C/c2c(C)cnc3ccc(C)cc23)cc1 8.49 µM
N#Cc1c2nc3ccccc3nc2n2cc(NC(=O)c3ccc(F)cc3)ccc12 4.26 µM
CCC(C)c1ccc2oc(-c3ccc(NC(=O)c4ncn[nH]4)cc3)nc2c1 (stereo not given) 15.1 µM

Activity change, negative = inhibition, inactive:
Cc1ccccc1NC(=O)C1CCN(C(=O)N2CCOc3ccccc32)CC1 -3.15%
COc1ccc(C(=O)Nc2cc(OC)c(NC(=O)Nc3ccccc3)cc2OC)cc1 -25.1%
O=C(Oc1ccc(Cl)c2cccnc12)C12CC3CC(CC(C3)C1)C2 0.3%
Cc1cc(C(=O)O)ccc1-n1c(C)cc(C=C2C(=O)c3ccccc3C2=O)c1C -8.67%
O=C(CSc1ccc2c(c1)OCCO2)Nc1ccc2c(c1)OCO2 -15.6%
COc1ccc(-c2cn3c(C)c(C(=O)NCc4ccc5c(c4)OCO5)sc3n2)cc1 -15.9%
Cc1ccc(C(=O)ON=C2CCN(c3ccc([N+](=O)[O-])cc3)CC2)cc1 -23.5%
CNc1c(Br)cc(C(O)C2=CCc3ccccc32)cc1Br (stereo not given) -3.84%
Nc1nc2cc3ccccc3cc2[nH]c1=O -10.3%
CCOc1ccccc1O[C@H](c1ccccc1)[C@H]1CNCCO1 -7.05%
CC1CCCCC1Nc1nc2ccc(Cl)cc2n2cnnc12 (stereo not given) -24%
COc1ccc(-c2cn(Cc3ccc4c(c3)C(=O)c3ccccc3C4=O)nn2)cc1 -4.41%
O=S(=O)(c1ccc(Cl)s1)N1CCc2ccccc2C1 43.7%
S=C(NC1CC1)NC1CCCc2ccccc21 (stereo not given) -11.4%
Cc1cc(C(=O)COC(=O)c2ccc(O)cc2)c(C)n1CCc1ccc(F)cc1 -22.6%
CCOc1ccc2nc(N3CCCC(C(=O)N4CCN(CC)CC4)C3)sc2c1 (stereo not given) -10%
Cn1nnnc1SCC(=O)Nc1ccc2c(c1)OCO2 -11%
Cn1cc(SCC(=O)Nc2ccc3c(c2)OCCO3)c2ccccc21 -12.8%
NC(=O)c1nc(C(=O)N2CCCCC2)c2ccccc2n1 -4.08%
N#Cc1ccc(C(=O)N2CCC3CC2c2cc(-c4ccccc4)ccc23)cc1 (stereo not given) -24.4%
O=C(Nc1cccc(-c2nnc(-c3ccco3)o2)c1)c1ccccc1 -19.3%
O=C(O)c1c(C(=O)N2N=C3/C(=C/c4ccccc4)CCCC3C2c2ccccc2)cccc1[N+](=O)[O-] (stereo not given) -12.9%
